# High-throughput results as filed in PubChem BioAssay.
# Pf Dd2 inh – qHTS Primary assay for Inhibitors of Plasmodium falciparum Dd2 growth in vitro; AID 1347417, 2020; hit rate 4.3% among 120,000; Potency, µM (top dose mostly 28.9 µM), inactives show at the top dose activity, negative = inhibition, most hits filed as inhibitors; P. falciparum Dd2 growth, SYBR Green, 72 h; active = well fitted inhibition curve with a large enough effect;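 note: plate controls were DMSO vehicle for no effect and reference drug for full effect; nearly all actives have a fitted effect of over 65% in size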
#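 Infected erythrocytes (Dd2, 0.3% parasitemia, 2.5% hematocrit final) are added to compound in RPMI-1640/Albumax II medium, grown 72 h at 37C in low oxygen, then lysed with saponin/Triton-X containing SYBR Green and read by fluorescence.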
# * hit, by the source's call; i = inactive; [ ] = dose if it differs, or a comment. The entries come from a sample that favours hits as a whole. Potency is the fitted concentration of half-maximal effect.
SMILES,Pf Dd2 inh
Cc1ccc(-n2c(SCC(=O)Nc3cccc(Cl)c3)nc3n[nH]c(C)c3c2=N)cc1,12.6µM*
CCC(=O)N1CC(C(N)=O)C2(CCOCC2)C1 (stereo not given),2.6%
COc1ccc2c(c1)c(=O)c(C(=O)c1ccc(Cl)cc1)cn2CC(=O)Nc1ccc2c(c1)OCO2,6.3%
COCCCN(CCC(=O)NCc1ccc2c(c1)OCO2)C(=O)c1cc(C)oc1C,i
COCCNC(=O)[C@@H]1Cc2cn(Cc3cccnc3)c3cccc(c23)[C@H](CC(C)C)N1,11.2µM*
CCC(=O)N1CCC(C(NC(=O)c2ccccc2)C(=O)NCc2ccccc2)CC1 (stereo not given),2.6%
CCCN1C(=O)CC[C@H]2CN(C(=O)c3cnc(C4CC4)[nH]c3=O)CC[C@H]21,10.8%
COc1ccc(-c2ccccc2NC(=O)C2CCCN(Cc3cnc(SC)nc3)C2)cc1 (stereo not given),-25.4%
Cc1cc(N2CCN(C(=O)CCCS(N)(=O)=O)CC2)cc(C)n1,-5.0%
O=C(c1ccoc1)N1CCC(c2n[nH]c(=O)n2Cc2ccc(F)cc2)CC1,19.1%
CC(=O)N1Cc2ccccc2CC2(CCN(CC3CCNCC3)C2)C1 (stereo not given),12.7%
Cc1ccc(C(=O)NC2CCN(c3cc(-c4ccccc4)[nH]n3)C2)s1 (stereo not given),i
O=C(NCC1CCCN(S(=O)(=O)c2ccc3c(c2)OCCO3)C1)c1cccs1 (stereo not given),-13.5%
CCc1ccccc1NC(=O)Cn1c(SCc2ccc(F)cc2)nc2ccncc21,11.1%
Cc1nn(-c2ccc(C(C)C)cc2)c(C)c1[C@@H]1C=C[C@@H](NC(=O)NCc2ccccc2)C1,-29.8%[44.1 µM]
CC1=C[C@@H](CO)[C@H](C(C)C)C[C@H]1CC(=O)NCc1ccc(F)cc1,7.5%[44.1 µM]
Cc1ccc(CN2CCN(C(=O)C3Cn4cccc4C(=O)N3Cc3cccnc3)CC2)cc1 (stereo not given),12.6µM*
Cn1c(CO[C@H]2CN(C(=O)C3CCOCC3)C[C@H]2F)nc2ccccc21,-1.2%[44.1 µM]
O=C(O)Cn1ccc2cc(OCc3cccc(-c4ccc(F)cc4F)c3)cnc21,-12.1%[44.1 µM]
COc1cccc(CN2CCC3(Cc4ccccc4NC3=O)C2)c1 (stereo not given),-3.6%[44.1 µM]
O=C(NCc1cccs1)c1ccc(Cn2c(SCc3cccc(F)c3)nc3cccnc32)cc1,-4.9%
Cc1nc(N2CCC(NC(=O)c3cccc(F)c3)CC2)cc(C(F)(F)F)n1,i
Cc1ccccc1Cn1c(CN2CCCC(C)C2)nc2c1c(=O)n(C)c(=O)n2C (stereo not given),9.2%
CC(C)N[C@@H]1CO[C@H](CNC(=O)c2ccccc2)[C@H]1O,-13.2%[44.1 µM]
CC(C)c1nc2c(c(-c3ccc(O)cc3)n1)CN(C(=O)c1ccccc1F)CC2,-7.9%
SMILES,Pf Dd2 inh
O=C(Cn1c2ncccc2c(=O)n1-c1ccccc1)NCc1ccccc1,-10.9%
CCOc1ccccc1C1NC(=O)N(CC(=O)Nc2cccc(CC)c2)C2=C1C(=O)OC2 (stereo not given),i
COc1ccc(C2=CC(c3ccccc3Cl)n3nc(-c4ccc(C)cc4)nc3N2)cc1 (stereo not given),11.2µM*
Cc1ccc(CNC[C@H]2O[C@H](Cc3cc(-c4ccc(F)cc4)on3)CC[C@@H]2O)cc1,-2.8%[44.1 µM]
CC(=O)N1CCc2c(sc3c2c(=O)n(-c2cccc(Cl)c2)c(=O)n3Cc2ccc(F)cc2Cl)C1,11.2µM*
Cc1cc(C)n(Cc2ccc(-c3nc(C)no3)cc2)n1,4.1%
COCCN1C(=O)CC[C@]2(C(=O)N3CCN(CC(C)C)CC3)CCCC[C@@H]12,-9.7%
CN(C)Cc1cc(CC2(NCc3ccccc3O)COC2)no1,-20.2%[44.1 µM]
O=C(COc1ccccc1)NCC(c1ccc(Cl)cc1)N1CCOCC1 (stereo not given),-3.5%
O=C(C1CC1)N1CCC2(CC1)CC(=O)N(c1ccccc1)c1ccccc1O2,-13.7%
Cc1ccc(CN2CCc3nc(N4CCN(C)CC4)[nH]c(=O)c3CC2)cc1,1.8%[5.79 µM]
Cc1sc2c(c1C)c(=O)n(Cc1ccccc1)c(=O)n2Cc1ccc(F)cc1,46.4%
COc1ccc(C(=O)Nc2ccc([C@@H](O)[C@H]3COCC(=O)N3CC3CCCCC3)cc2)cc1,i
CC(C)n1ccc2c(NC(=O)Cn3nc4c(cc3=O)CCCCC4)cccc21,-26.1%
CCOc1ccccc1C(=O)NCc1nnc2c(-c3nc(C4CC4)no3)cccn12,3.16µM*
CCCN(CC1CCOC1)S(=O)(=O)c1ccccc1C (stereo not given),15.5%[5.79 µM]
Cc1ccc(C(=O)N2C(C(=O)N3CCCC3)COC23CCN(C(=O)c2ccc(F)cc2)CC3)cc1 (stereo not given),-15.6%
COC(=O)c1ccc(OCC2c3cc(OC)c(OC)cc3CCN2C(=O)c2ccccc2C)cc1 (stereo not given),11.2µM*
COc1ccc(C(=O)NC2CCN(c3cnn(CC4CC4)c(=O)c3)CC2)c(OC)c1,7.94µM*
COc1ccc(C(=O)N2CCC3(CCC3OC)CC2)cc1 (stereo not given),5.1%
Cc1noc(-c2cccn3c(CNC(=O)c4cccc(N(C)C)c4)nnc23)n1,0.562µM*
Cc1cc(C)cc(C(=O)NCCn2ccn3nc(-c4ccc(F)cc4)cc3c2=O)c1,i
COc1ccccc1NC(=O)[C@@H]1COCC(=O)N1Cc1ccc(OC)c(OC)c1,36.5%
COc1ccccc1NC(=O)C1=C(C)Nc2c(C(=O)Nc3ccc(C)cc3)cnn2C1c1cccc(OC)c1OC (stereo not given),13.1%
O=C(O)CN1CCN(Cc2ccc(OCCc3ccccc3)cc2)CC1=O,-9.4%
SMILES,Pf Dd2 inh
CCOc1cc2c(cc1OCC)C(CC(=O)O)N(C(=O)Nc1ccccc1C(F)(F)F)CC2 (stereo not given),27.2%
Cn1cc(CC(=O)N2CCCc3ncc(C(=O)Nc4cccc(Cl)c4)cc32)c2ccccc21,4.47µM*
O=C(COc1ccc(Cl)cc1)Nc1sc2c(c1C(=O)Nc1cccc(Cl)c1)CCCC2,0.8%
CC(C)n1cnnc1CC1CCN(C(=O)C2(c3ccccc3)CC2)C1 (stereo not given),i
COCCNC(=O)[C@@H]1Cc2cn(Cc3ccccn3)c3cccc(c23)[C@H](CC(C)C)N1,i
Cc1ccccc1Nc1sc(C(=O)c2ccccc2)c(N)c1S(C)(=O)=O,i[5.79 µM]
Cc1cccc(NC(=O)c2c(NC(=O)C(F)(F)F)sc3c2CCCCC3)c1,4.47µM*
Cc1nonc1Cc1nc(C2CCOCC2)nn1CC1COCCO1 (stereo not given),4.9%
Cc1ccc(-c2c(C)n3c4c(=O)n(C)c(=O)n(C)c4nc3n2-c2cccc(O)c2)cc1,10µM*
CCN1c2cc(C(=O)Nc3ccc(OC)cc3OC)ccc2C(=O)N2CCCC21 (stereo not given),-10.8%
Cc1ccc(C(=O)N[C@H]2CO[C@H]3[C@@H]2OC[C@@H]3Nc2nccc(C(C)(C)C)n2)cc1,11.2µM*
CCCc1noc(-c2cn(C3CCN(C(=O)c4ccc(C#N)cc4)CC3)nn2)n1,12.6µM*
O=C1Nc2ccccc2C12CN(Cc1ccsc1)C2,-6.4%[44.1 µM]
Cn1cccc1CN1CCC2(CC1)CN[S+](=O)([O-])c1ccccc1N2,-24.3%
CCOC(=O)c1c(C)sc(-c2c(-c3cc(C)ccc3C)[nH]c3c2c(=O)[nH]c(=O)n3C)c1O,-6.3%
Cc1ccccc1-n1nc(C)c(CCC(=O)N(C)C(C)C)c1Oc1ccccc1F,6.31µM*
Cc1ccccc1NC(=O)c1cnc2c(c1)N(C(=O)CCc1ccccc1)CCC2,i
